Consider 94 compounds from PubChem BioAssay AID463173 (ICCB-Longwood Screening Facility, Harvard Medical School, 2010).

In all, about 52,000 compounds went through this assay and about 4,300 (8.3%) were called active. Only a selection was taken, and actives are over-represented in it overall. A number with no mark means an inactive call. Cut-off read from the data, not from the text of the source: active = survival mostly below about 52% (no sharp cut-off); inactive = mostly above about 56%.

This experiment deals with DeltatarO mutant. Nature of the experiment: growth inhibition of S. aureus wild type versus tarO mutant, primary screen, teichoic acid synthesis inhibitors, RN4220, OD600 (AID 463173). Particulars: OD600, 18 h, stronger effect = lower value, screened at 18.75 µg/mL (by protocol).
Take `CCCCN1CCc2nc(Nc3ccc(OC)cc3OC)ncc2C1`: the survival is 77%. In the case of `CC(C)c1ccc(OCC(=O)Nc2c(Cl)ccc3nsnc23)cc1`, the survival was 41% (active). On to `COCCN(Cc1ccc(C)c(Br)c1)S(=O)(=O)c1ccc2[nH]c(=O)ccc2c1`, for which the survival is 20% (active). With `CC(C)(C)c1ccc(OCCOCCn2c(-c3ccc(Cl)cc3)nc3ccccc3c2=O)cc1` the figure was 115%. Consider `Cc1nnc(NC(=O)CSc2nccn2Cc2ccc(Cl)cc2)s1`, for which the survival is 112%.

Take `COc1ccc(OC)c(NC(=O)c2c(NCc3cccs3)sc3c2CCCCC3)c1`: the survival was 67%. On to `CCCCOc1ccc(C(=O)Nc2sc3c(c2C(=O)OCC)CCCCC3)cc1`, for which the survival was 50%. With `COc1ccc(OCc2ccc(-c3nc(C#N)c(N4CCC(C(N)=O)CC4)o3)o2)cc1` the figure was 72%; with `COc1ccccc1N1CCN(C(=O)Cn2ncc3ccsc3c2=O)CC1`, 114%. For the compound `COc1ccc(N2CCN(C(=O)c3cccc4ccccc34)CC2)cc1`, the survival is 66%. Regarding `CC(C)Oc1ccc(NC(=O)c2cc3ccccc3o2)cc1`, the survival was 40% (active). On to `COc1ccc2oc(=O)c(C(=O)NCCc3c(C)[nH]c4ccc(F)cc34)cc2c1`, for which the survival is 46%. Under `CCOC(=O)c1ccc(NC(=O)Nc2cccc(OCc3cc(=O)n4ccc(C)cc4n3)c2)cc1` stands 68%.

For `COc1ccc(-c2nsc(NC(=O)c3ccccc3Br)n2)cc1`, the survival is 34% (active). `CCOc1ccc(C(=O)Nc2c(C(=O)c3ccc(OC)cc3)oc3ccccc23)cc1`: the survival was 79%. `Fc1cccc(NCc2ccccc2-c2nnc(-c3ccccc3Cl)o2)c1`: the survival was 110%. With `COc1ccc(C(=O)/C=C/c2cn(CC(O)CN3CCc4ccccc43)c3ccccc23)cc1` (centres undefined) the figure was 58%; with `COc1ccc(C(=O)CCC(=O)Nc2ccc(OC)c(Cl)c2)cc1`, 86%; with `CCOc1ccccc1NC(=O)Cn1c(=O)ccc2cc(S(=O)(=O)N3CCC(C)CC3)ccc21`, 55%. Take `Cc1cc2nnc(SCc3ccc(F)cc3)n2c2ccccc12`: the survival was -1% (active).

As for `Cc1ccc(CNc2ccc(-c3nc(-c4cccnc4)no3)cc2[N+](=O)[O-])cc1`, the survival was 75%. Take `Clc1ccc2nc(Nc3ccccc3Cl)nc(-c3ccccc3)c2c1`: the survival was 75%. With `Cc1ccc(-n2ncc(C(=O)NCCN3CCc4ccccc4C3)c2C2CCN(C(=O)OC(C)(C)C)CC2)c(C)c1` the figure was 64%. Regarding `CC(=O)N1CCc2cc(CNC(=O)Nc3ccc(Br)c(C)c3)ccc21`, the survival is 87%.

Regarding `CCCCOc1ccccc1NC(=O)Cn1c(-c2cncs2)nc2ccccc21`, the survival was 49% (active). As for `Cc1cc(C)n2c(Nc3ccccc3)c(-c3ccccc3)nc2n1`, the survival was 72%. With `Cc1ccc(C)c(CN2C(=O)CSc3ccc(C(=O)NCCc4ccc(Cl)cc4)cc32)c1`, the survival was 49%.

Regarding `Cc1nc2cccnc2n1-c1cccc(C(=O)NCCc2ccc(S(N)(=O)=O)cc2)c1`, the survival was 85%. Consider `CCOc1ccccc1NC(=O)C1CCN(S(=O)(=O)c2cccc3nonc23)CC1`, for which the survival is 74%. Consider `COc1cccc(CNC(=O)c2[nH]c3cc(C)ccc3c2Sc2ccccc2)c1`, for which the survival was 83%. With `CCOC(=O)c1cccc(NC(=O)c2ccc3c(c2)nnn3CC)c1` the figure was 66%. On to `O=C(CN1C(=O)COc2ccc(S(=O)(=O)N3CCOCC3)cc21)N1CCN(c2ccc(Cl)cc2)CC1`, for which the survival is 92%. Consider `CCOC(=O)c1[nH]c(C)c(CCC(=O)Nc2ccc(C(C)=O)cc2)c1C`, for which the survival is 72%. `Cc1cc(-c2ccc(C)c(S(=O)(=O)N(C)c3ccc(C)c(C)c3)c2)on1`: the survival was 86%. For `O=C(Nc1nc2n(n1)C(c1ccc(F)cc1)C=C(c1ccccc1)N2)c1ccco1` (centres undefined), the survival is 41% (active). As for `CCCCNC(=O)c1[nH]c2ccccc2c1Sc1ccc(C)cc1`, the survival is 75%. For the compound `COC(=O)c1sc(-c2ccccc2)cc1NC(=O)c1cccc(F)c1`, the survival is 94%. With `c1nc(N2CCCC2)c2c3c(sc2n1)CCC3`, the survival was 70%. On to `CCOC(=O)c1ccccc1NC(=O)CN1C(=O)CC(c2ccco2)Sc2ccccc21` (centres undefined), for which the survival was 72%. Under `O=C(NC1CCN(Cc2nnnn2Cc2ccc3c(c2)OCO3)CC1)c1ccccc1F` stands 91%. Under `CC(=O)Nc1ccc(NC(=O)c2cc(=O)c3ccccc3o2)cc1` stands 59%; under `COc1ccccc1-n1c(=O)c2c3c(sc2n(Cc2ccccc2F)c1=O)CN(C(C)=O)CC3`, 120%; under `CCc1ccc(-c2cn3c(n2)sc2cc(C(=O)NC4CCCCCC4)ccc23)cc1`, 79%. Regarding `COC(=O)c1cc2sccc2n1CC(=O)Nc1cc(Cl)ccc1OC`, the survival was 99%.

`O=C(Cn1cc(S(=O)(=O)Cc2ccccc2Cl)c2ccccc21)Nc1cccc(C(F)(F)F)c1`: the survival is 75%. On to `Cc1ccccc1NC(=O)CSCn1nnc2c(=O)[nH]c(Cc3ccc(F)cc3)nc21`, for which the survival was 55%. Consider `COc1cccc(-n2cc(C(=O)NCc3cccc(Cl)c3)c3ccccc3c2=O)c1`, for which the survival was 58% (active). With `CCn1cc(S(=O)(=O)c2cccc(C)c2)c(=O)c2cc(F)c(N3CCCC(C)C3)cc21` (centres undefined) the figure was 84%; with `COc1ccc(OC)c(NC(=O)COCc2cc(-c3ccco3)on2)c1`, 49%. With `Cc1ccc(OC(=O)c2cc(-c3ccc4c(c3)OCCO4)on2)cc1C` the figure was -2% (active); with `Cc1ccc(S(=O)(=O)N(CC(O)Cn2c3ccccc3c3ccccc32)c2cccc(C(N)=O)c2)cc1` (centres undefined), 38% (active); with `COc1ccc(/C=C(/C#N)c2nc(-c3cc4ccccc4oc3=O)cs2)cc1`, 78%. Under `O=C(NCCc1csc(-c2ccc(Cl)cc2)n1)c1cccs1` stands 89%; under `Cn1c(=O)c2ccccc2n2c(CCC(=O)N3CCN(c4cccc(Cl)c4)CC3)nnc12`, 82%. As to `CCN(CC)C(=O)Cn1c(=O)n(CCCCCC(=O)Nc2ccccc2)c(=O)c2sccc21`, the survival was 82%. Take `CCc1ccccc1NC(=O)CSc1nc2ccccc2nc1Cc1cccc(OC)c1`: the survival is 86%. Take `O=C1CC(c2ccccc2)Cc2[nH]c(=O)c(C(=O)Nc3cccc(Cl)c3)cc21` (centres undefined): the survival is 8% (active). As to `Cc1sc2ncn(CC(=O)N(C)c3ccc(Br)cc3)c(=O)c2c1S(=O)(=O)N1CCC(C)CC1`, the survival was 70%. Turning to `CC(C)Cn1cc(NC(=O)N2CCN(c3cccc(C(F)(F)F)c3)CC2)c2ccccc2c1=O`, the survival is 77%.

`Cc1ccccc1NC(=S)N1CCC(NC(=O)C(C)(C)C)CC1`: the survival is 92%. Turning to `CCOC(=O)c1sc(NC(=O)C(C)Oc2ccc(OC)cc2)c(C(=O)OCC)c1C` (centres undefined), the survival is 73%. Consider `CCOc1ccc(NC(=O)c2cc(S(=O)(=O)NC3CCCC3)ccc2F)cc1`, for which the survival was 86%.

`CN(Cc1ccccc1)c1ccc(-c2nc(-c3ccco3)no2)cc1[N+](=O)[O-]`: the survival was 52%.

`O=C(CNS(=O)(=O)c1ccc(Cl)cc1)NC1CCCC1`: the survival is 67% (active). With `NCCS(=O)(=O)N1CCCC1` the figure was 88%. Consider `CCOC(=O)C1CCN(C(=O)c2c(C)nn(-c3ccc(F)cc3)c2-n2cccc2)CC1`, for which the survival was 66%. As to `COc1ccc2oc(-c3cccc(NC(=O)c4ccc(C#N)cc4F)c3)nc2c1`, the survival is 79%. Under `COc1cccc(C(=O)NCC(C)C)c1` stands 81%; under `CCCCc1nn2c(=O)cc(CN(CC)c3ccccc3)nc2s1`, 73%.

In the case of `CCn1cc(C(=O)NCCCOC)c(=O)c2cc(S(=O)(=O)N3CCCC3)ccc21`, the survival was 92%. As for `CCn1c(=O)c2cc(C(=O)Nc3cc(OC)c(OC)c(OC)c3)sc2c2ccccc21`, the survival is 41% (active). For `Cc1ccc(-n2ncc(C(=O)NCc3ccccc3)c2C2CCN(C(=O)OC(C)(C)C)CC2)cc1`, the survival was 94%. For the compound `COC(=O)c1cc(NC(=O)[C@H](CCS(C)(=O)=O)N2Cc3ccccc3C2=O)cc(C(=O)OC)c1`, the survival was 86%. For the compound `COCCNS(=O)(=O)c1ccc(S(=O)(=O)N2CCCCC2)cc1`, the survival was 103%. As to `CCCCOc1ccc(C(=O)Nc2cccc(-c3nc4cccnc4s3)c2)cc1`, the survival was 92%.

For `Cc1nc(SC(C)C(=O)Nc2ccccc2Cl)cc(-c2ccccc2)n1` (centres undefined), the survival is 61%. As for `O=C(NCc1ccccc1Cl)c1cc2c(s1)-c1ccccc1SC2`, the survival was 65%.

For `O=C(Cn1ncc2c3ccccc3n(Cc3ccc(F)cc3)c2c1=O)NC1CCCCCC1`, the survival was 80%. In the case of `Cc1nnc(NC(=O)c2nc(SCc3ccccc3F)ncc2Cl)s1`, the survival was 90%.

For the compound `Cc1cccc(-c2nc(Cn3c(=O)cc(-c4ccccc4)c4c(C)nn(C)c43)c(C)o2)c1`, the survival is -5% (active).

With `CC(C)(C)C(=O)OCc1cc(=O)n2nc(C3CCCCC3)sc2n1`, the survival is 80%.

Turning to `CCOC(=O)N1CCN(C(=O)CN(c2cccc(Cl)c2C)S(=O)(=O)c2ccc(C)cc2)CC1`, the survival was 119%.

Take `CCCCCOC(=O)CSc1nc2sc3c(c2c(=O)n1Cc1ccccc1)CC(C)(CC)OC3` (centres undefined): the survival was 46% (active).

With `Cc1ccc(Cl)cc1N1CCN(S(=O)(=O)c2ccc3[nH]c4c(c3c2)CCCC4)CC1`, the survival was 72%. Under `COc1cccc(-c2nc3c(c(SCC(=O)Nc4cc(C)ccc4C)n2)Cc2c(CO)cnc(C)c2O3)c1` stands 77%; under `Cc1c(Cl)cccc1NC(=O)Nc1ccc2snnc2c1`, -4% (active); under `CCOC(=O)c1c(SCC(=O)Nc2nc3ccccc3s2)nc(=O)[nH]c1C`, 6% (active). As for `COc1ccc(C(=O)Oc2c(Sc3ccccc3)c(C)nn2-c2ccccc2)cc1OC`, the survival is 47%. With `NC(=O)CN1C(=O)C(O)(CC(=O)/C=C\c2ccccc2)c2ccccc21` (centres undefined), the survival was 96%. On to `Cc1ccc(NC(=O)Cn2c(CCC(=O)O)ccc2-c2cccs2)cc1Cl`, for which the survival is 59%. As to `CCN(CC)C(=O)Cn1c(SCC(=O)Nc2ccc(F)cc2)nc2ccccc21`, the survival is 100%. Turning to `COc1ccc(-c2nc3ccccc3n2Cc2ccc(C(C)C)cc2)cc1`, the survival is 4% (active). With `Cc1ccc(NC(=O)Cn2ncn3c(cc4ccccc43)c2=O)c(C)c1` the figure was 45% (active); with `COc1ccc(C(=O)NCCc2sc(-c3ccc(Cl)cc3)nc2C)c(OC)c1`, 123%.
